WRN inhibitor: inhibitors of human WRN helicase; Q14191; WRN helicase unwinding, fluorescent forked duplex, kinetic; Potency, µM (top dose mostly 114 µM), hits mostly inhibitors; actives 0.46% (n = 360,000); AID 651768; note: nearly all actives have a fitted effect of over 55% in size
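Enzyme (20 nM final) and test compound sit together 15 min at room temperature before substrate addition. Substrate is a single-forked duplex oligonucleotide (100 nM) labelled with fluorophore and quencher, with 2 mM ATP; helicase unwinding raises red fluorescence, read kinetically.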
Pol iota inh: inhibitors of human DNA polymerase iota. actives 1% (n = 390,000). Pol iota fluorescent replication assay, 10 min. AID 588590. Potency, µM (series often up to 115 µM), actives largely listed as inhibitors
Target sequence (Q9UNA4 whole entry, looked up): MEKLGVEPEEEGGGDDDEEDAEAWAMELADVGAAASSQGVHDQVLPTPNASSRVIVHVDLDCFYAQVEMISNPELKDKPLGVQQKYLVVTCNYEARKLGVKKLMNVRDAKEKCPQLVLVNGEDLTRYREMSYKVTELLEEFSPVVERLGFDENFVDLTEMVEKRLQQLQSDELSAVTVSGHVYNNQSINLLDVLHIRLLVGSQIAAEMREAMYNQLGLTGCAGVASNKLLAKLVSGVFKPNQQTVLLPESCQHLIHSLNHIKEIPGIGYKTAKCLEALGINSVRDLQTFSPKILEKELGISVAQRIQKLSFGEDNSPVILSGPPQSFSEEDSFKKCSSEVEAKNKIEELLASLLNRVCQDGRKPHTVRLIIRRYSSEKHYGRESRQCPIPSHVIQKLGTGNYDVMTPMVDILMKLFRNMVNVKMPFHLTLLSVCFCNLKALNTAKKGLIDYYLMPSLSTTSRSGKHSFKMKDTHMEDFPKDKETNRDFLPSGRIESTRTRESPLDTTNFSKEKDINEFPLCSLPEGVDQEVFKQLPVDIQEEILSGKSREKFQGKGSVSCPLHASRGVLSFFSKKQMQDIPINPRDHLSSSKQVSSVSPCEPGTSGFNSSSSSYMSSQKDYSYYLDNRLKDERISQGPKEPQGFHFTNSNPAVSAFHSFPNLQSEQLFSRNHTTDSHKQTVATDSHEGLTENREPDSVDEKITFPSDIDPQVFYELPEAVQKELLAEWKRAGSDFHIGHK
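Pol iota at 10 nM preincubated 15 min with compounds at room temperature; reaction started with fluorescent substrate, 50 nM final. Fluorescence read kinetically at 0 and 10 min; buffer-only wells as negative control.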
Pol kappa inh-1: blocks human DNA polymerase kappa activity; Q9UBT6; purified Pol kappa, fluorescent DNA synthesis assay, 10 min; Potency, µM (series often up to 107 µM), most hits filed as inhibitors; actives 0.53% (n = 400,000); AID 588579
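Kinetic fluorescence readout at 0 and 10 min followed reaction start with substrate at 50 nM final. Beforehand, enzyme (10 nM Pol kappa) stood 15 min with compound at room temperature; buffer-only wells were negative controls.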
FEN1 inh: inhibitors of human flap endonuclease 1. Potency, µM (titrated, usually from 114 µM), most hits filed as inhibitors. Recombinant FEN1 flap cleavage, fluorescence, 15 min. actives 0.35% (n = 390,000). AID 588795; note: nearly all actives have a fitted effect of over 65% in size
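Recombinant FEN1 (10 nM) was preincubated with pin-transferred compounds for 15 min at room temperature, then flap DNA substrate (50 nM final) was added. Plates were read at 0 and 15 min, and normalized concentration–response data were fitted to a four-parameter Hill equation.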
POLB inh: blocks human DNA polymerase beta activity; Pol beta primer extension/strand displacement, fluorescence kinetic; actives 1.3% (n = 340,000); P06746; Potency, µM (top dose mostly 114 µM), hits mostly inhibitors; AID 485314
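Preincubation: enzyme (10 nM) with compound, 15 min, RT. Reaction: substrate added to 50 nM final. Reads: 0 and 10 min. Analysis: normalized, Hill fit.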
Pol eta inh-1: inhibitors of human DNA polymerase eta; Q9Y253; recombinant Pol eta, fluorescent DNA replication assay; Potency, µM (doses to about 114 µM), most hits filed as inhibitors; actives 1.2% (n = 390,000); AID 588591
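Pol eta (10 nM) was preincubated with compounds for 15 min at room temperature, after which fluorescent replication substrate (50 nM final) was added to start the reaction. Fluorescence was read kinetically at 0 and 10 min.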
TbPGK inh: blocks T. brucei phosphoglycerate kinase. Potency, µM (highest dose often 57.5 µM), hits mostly inhibitors. shares compounds with Pol kappa inh-1. actives 79% (n = 500). TbPGK coupled GAPDH assay, Kinase-Glo luminescence; note: nearly all actives have a fitted effect of over 65% in size
POLI cherry-pick: Confirm cherry-picked inhibitors of human polymerase iota; Pol iota primer extension, TAMRA/BHQ fluorescence; Potency, µM, most hits filed as inhibitors; shares compounds with Pol kappa inh-1; actives 77% (n = 1,500)
Pol kappa inh-2: Pol kappa (human) inhibition, cherry-pick confirmation; purified Pol-kappa, fluorescent strand-displacement substrate; shares compounds with Pol eta inh-1; Potency, µM, hits mostly inhibitors; actives 76% (n = 920)
Pol eta inh-2: Pol eta (human) inhibition, cherry-pick confirmation; AID 720502; shares compounds with Pol eta inh-1; Potency, µM, actives largely listed as inhibitors; actives 64% (n = 2,600); Pol eta primer extension, TAMRA/BHQ fluorescence, 10 min
Large screens that a line does not name were inactive (follow-up assays come after a bar, where shown); ! = not active in a repeat. Rows were chosen to be rich in hits. Some 2.4% of all compounds tested hit in one or more screens of this group. Calls come from the whole dose curve; as a rule, active = well fitted curve in the direction sought with a large enough effect; inconclusive = small, poorly fitted or top-dose-only effect, or another doubt; inactive = no such curve, though single readings can be large; an effect the other way counts as inactive or inconclusive.

Cc1nc2c(c(=O)n1CCC1=CCCCC1)c1nc3ccccc3nc1n2/N=C/c1ccco1	WRN inhibitor inconclusive, Pol iota inh inconclusive, Pol kappa inh-1 inconclusive, POLB inh 10µM, Pol eta inh-1 inconclusive | POLI cherry-pick 67 | Pol eta inh-2 76
Cc1ccc(N2CC(C(=O)OCC(=O)Nc3cccc(Cl)c3C)CC2=O)cc1 (centres undefined)	none (no result: POLB inh)
COc1ccccc1NC(=O)Cc1coc2cc(C)ccc12	none
CCCS(=O)(=O)c1cnc(C2COc3ccccc3O2)nc1N (centres undefined)	none | TbPGK inh 18µM
COc1ccc(C(CC(=O)N2CCCC2)c2c(OC)cc(OC)c3c(-c4ccccc4)cc(=O)oc23)cc1 (centres undefined)	Pol iota inh 70.8µM, Pol kappa inh-1 79.4µM, POLB inh 35.5µM, Pol eta inh-1 inconclusive | POLI cherry-pick 33.6 | Pol eta inh-2 75.7
COc1cc(OC)c(/C=C/c2ccncn2)c(OC)c1	Pol iota inh inconclusive (no result: WRN inhibitor, POLB inh, Pol eta inh-1)
O=C(NC1CC(=O)N(c2ccc(Cl)cc2)C1)c1cccs1 (centres undefined)	none (no result: WRN inhibitor)
CCc1nn2c(-c3ccccc3OC)ccnc2c1-c1ccc(F)cc1	none (no result: WRN inhibitor)
CCOc1ccc(CCNC(=O)c2sc3ncccc3c2-n2cccc2)cc1OCC	none (no result: WRN inhibitor)
Oc1ccc(Br)cc1/C=N/n1c(-c2ccccc2)n[nH]c1=S	Pol iota inh inconclusive
CC/C=C\C/C=C\C/C=C\CCCCCCCC(=O)O	WRN inhibitor 18µM, Pol iota inh 13µM, Pol kappa inh-1 28µM!, Pol eta inh-1 7.9µM (no result: POLB inh) | POLI cherry-pick 30 | Pol kappa inh-2 9.5 | Pol eta inh-2 24
O=C(COC(=O)c1ccc(Br)o1)Nc1ncc([N+](=O)[O-])s1	WRN inhibitor inconclusive, Pol iota inh 22µM, Pol kappa inh-1 79µM, FEN1 inh inconclusive, Pol eta inh-1 3.2µM (no result: POLB inh) | POLI cherry-pick inconclusive | Pol kappa inh-2 11 | Pol eta inh-2 19
Fc1ccc([C@H]2CCNC[C@H]2COc2ccc3c(c2)OCO3)cc1	none (no result: WRN inhibitor, Pol iota inh, FEN1 inh, POLB inh, Pol eta inh-1)
CCCSc1nnc(NC(=O)CSc2sc3c(O)cc(=O)[nH]c3c2C#N)s1	WRN inhibitor 10µM, Pol iota inh 8.9µM, Pol kappa inh-1 20µM, FEN1 inh 35µM, POLB inh 20µM, Pol eta inh-1 3.2µM | POLI cherry-pick 67 | Pol kappa inh-2 11 | Pol eta inh-2 30
Nc1nc(=S)c2ncn(C3OC(CO)C(O)C3O)c2[nH]1 (centres undefined)	WRN inhibitor 28µM, Pol iota inh inconclusive, Pol kappa inh-1 inconclusive, FEN1 inh 89µM, POLB inh 0.16µM, Pol eta inh-1 4µM | TbPGK inh 12µM | POLI cherry-pick 34 | Pol kappa inh-2 15 | Pol eta inh-2 27
COc1ccc(C(=O)c2sc3nc(-c4ccccc4)ccc3c2N)cc1OC	WRN inhibitor inconclusive, Pol iota inh inconclusive, Pol kappa inh-1 inconclusive, FEN1 inh inconclusive, POLB inh 13µM, Pol eta inh-1 inconclusive | POLI cherry-pick inconclusive | Pol eta inh-2 67
O=C(COc1ccccc1C(=O)Nc1ccccc1)Nc1ccc2ccccc2c1	Pol iota inh inconclusive (no result: WRN inhibitor, POLB inh, Pol eta inh-1)
Oc1ccc(/C=N/NC(=S)Nc2cccnc2)c(O)c1O	WRN inhibitor 10µM, Pol iota inh inconclusive, Pol kappa inh-1 2.2µM, FEN1 inh 4.5µM, POLB inh inconclusive, Pol eta inh-1 inconclusive | POLI cherry-pick 2.7 | Pol kappa inh-2 3 | Pol eta inh-2 3
Cc1ccccc1NC(=O)CN1C(=O)S/C(=C\c2ccc(-c3cc(C(=O)O)ccc3C)o2)C1=O	WRN inhibitor inconclusive, Pol iota inh 8.9µM, Pol kappa inh-1 inconclusive, FEN1 inh inconclusive, POLB inh 32µM, Pol eta inh-1 inconclusive | POLI cherry-pick 27 | Pol kappa inh-2 8.4 | Pol eta inh-2 27
O=C(NC1CC1)C1CCN(S(=O)(=O)c2cc([N+](=O)[O-])ccc2Cl)CC1	WRN inhibitor inconclusive, Pol iota inh 10µM, Pol kappa inh-1 50µM, FEN1 inh inconclusive, Pol eta inh-1 13µM (no result: POLB inh) | POLI cherry-pick 30 | Pol kappa inh-2 19 | Pol eta inh-2 inconclusive

Source: PubChem BioAssay
